{"source": "paper PMC12136788", "binders": {"B1": {"name": "chr8:98731313:98731314:+_ENSG00000147649_ENST00000336273|hu_mus|motif|central (ssRNA)", "RNA": "GGGAGUUCUACAGUCCGACGAUCACAAGCUUUCUCCUGUUUUGGUCGGGCUUUUGAGGUAUUCACUGGAAGCUCUUCUCGGGUGUCCUUUUCUAGGUCUUCUGUGUCCUGUGUGUGAGAGUUAUCUUCCCCUUGCUUCUUCUUCAACAGAGGAUUGAGCAUCA"}, "B2": {"name": "93992280_93998312_1055_3pUTR_ENSMUSG00000055932_ENSMUST00000069718|mouse|control|control (ssRNA)", "RNA": "GGGAGUUCUACAGUCCGACGAUCAUCAAAGGAUUUCAACGAGACGUCGCCAUCGUCUGAGUCAUUGAGGACAUUCUGCAGCGCCAACUGACAGCGUUCUAAGAUAUAAUCCAAGGUGCCUGUUGAGCACUCUGCCACACGGUGCAACAGAGGAUUGAGCAUCA"}, "B3": {"name": "chrX:20248820:20248821:+_ENSMUSG00000001924_ENSMUST00000001989|mus_mus|mus_mus_mus_hu_True|58_88 (ssRNA)", "RNA": "GGGAGUUCUACAGUCCGACGAUCGGCGAAGUCCGUCACCACAAAGUCAGGCUCUACCAGUGAGGCCACCAAGGAUUUAAAACUAAUCUUCUUAGGUACUUUGACCUGACUGACGAUGCCUCCACGGAUGUAGUCGGAGAAGUUCAACAGAGGAUUGAGCAUCA"}, "B4": {"name": "chr17:60770872:60770873:+_ENSG00000011028_ENST00000303375|hu_hu|hu_hu_hu_mus_True|18_78 (ssRNA)", "RNA": "GGGAGUUCUACAGUCCGACGAUCUCUUUAAAAAAAAAAAAAAAAAGACAAACAAUAAUAAUGGCACUCGAGAAUCAAGAACUACAAUAGAGGGUCCGCUUUGAGUUUUUGUUCACAACAUUGUCCCCUGGGACACGGGGACUGCAACAGAGGAUUGAGCAUCA"}, "B5": {"name": "chr17:60770872:60770873:+_ENSG00000011028_ENST00000303375|hu_hu|hu_hu_hu_mus_True|48_78 (ssRNA)", "RNA": "GGGAGUUCUACAGUCCGACGAUCUCUUUAAAAAAAAAAAAAAAAAGACAAACAAUAAUAAUGGCACUCGAGAAUCAAGAACUACAAAGAAAGGGCCGCUUUGAGUUUUUGUUCACAUCGUCCUGCACUGGGACACGGGGACUGCAACAGAGGAUUGAGCAUCA"}, "B6": {"name": "chr2:204281756:204281757:+_ENSG00000138443_ENST00000261017|hu_hu|motif|central (ssRNA)", "RNA": "GGGAGUUCUACAGUCCGACGAUCCUUUUCCAAGUAAGAACGUGGAGCCCACGGUGGGUCCUCUUCAGCAUAAGGAUCACGGUACUCAACCACAGCAGCUUCCUCCUCUUCGUAAUCUUCUGGAGGAGGAGGAGGUGGGGGAGACAACAGAGGAUUGAGCAUCA"}, "B7": {"name": "chr4:76721835:76721836:+_ENSG00000138768_ENST00000264904|hu_mus|hu_hu_hu_mus_True|68_78 (ssRNA)", "RNA": "GGGAGUUCUACAGUCCGACGAUCGUUUGGCUGGGGUUUCUGAGACGCUCUGGAAUAAACUCAUGUUUGCUAAUAAAAUCCUAGUUUCUCUAUGAAAUUCUCUUUGCCAAUCCUCUUCUCUAUUAGUUGCUUUAGUUUCUCUUUCAACAGAGGAUUGAGCAUCA"}, "B8": {"name": "chr14:62224477:62224478:+_ENSMUSG00000035235_ENSMUST00000039562|mus_hu|FALSE|FALSE (ssRNA)", "RNA": "GGGAGUUCUACAGUCCGACGAUCUUCAUUGAAAAUGAAAAACCCAUCUGUCACCUGUUCCCAGUAAAAAACUGAUUGUUCUAUGAAAUCGGCUGUUUUAGUCAGAUAGGAACUGAAGUUUGAAAGACAGCCUUUCCAAGUUGCCAACAGAGGAUUGAGCAUCA"}, "B9": {"name": "31895827_31897285_3242_CDS_ENSMUSG00000042323_ENSMUST00000112095|mouse|control|control (ssRNA)", "RNA": "GGGAGUUCUACAGUCCGACGAUCCCAACAGCCGUACAACCAUUUUUCACCAGCUGAAUCCUCCCACAGUCUCUCAAUACACACUAUAUGUGGUUGUAGAUUGGCCUCCGCAGGUUCAACAUAGACAUAAUCUCCGACAUGAUACAACAGAGGAUUGAGCAUCA"}, "B10": {"name": "chr14:76906223:76906224:+_ENSMUSG00000022010_ENSMUST00000022587|mus_mus|FALSE|FALSE (ssRNA)", "RNA": "GGGAGUUCUACAGUCCGACGAUCCACUUCCUCCCUCACCGCAUACAUCAAAUGGCUUUUCACCAGAUCCAUAGCUUGCUCUAUUUUGUUGUCGAUAGCUACCACACUUGCACCAGAGCUAUUGUCAAGUCUCACGGAAGCGUUCAACAGAGGAUUGAGCAUCA"}, "B11": {"name": "chr3:124025330:124025331:+_ENSMUSG00000044528_ENSMUST00000058994|mus_mus|FALSE|FALSE (ssRNA)", "RNA": "GGGAGUUCUACAGUCCGACGAUCGUUUAAUCUUAAUUCCCACCACCACUCAUACCGCUGCCAACCCUUAAAAACACAUUAGACAAUAACAAUAGCAAUAUUUAAAAAAGCACGACCCGUUCUGAAAAACAGAAACUCUCUAGCCAACAGAGGAUUGAGCAUCA"}, "B12": {"name": "chr5:143665338:143665339:-_ENSMUSG00000029580_ENSMUST00000100497|mus_hu|FALSE|FALSE (ssRNA)", "RNA": "GGGAGUUCUACAGUCCGACGAUCCACCUUCACCGUUCCAGUUUUUAAAUCCUGAGUCAAGCCAAAAAAAAAAAAAAAACCAAAACAAAACAAAAAAAACAAAUAAAGCCAUGCCAAUCUCAUCUUGUUUUCUGCGCAAGUUAGCAACAGAGGAUUGAGCAUCA"}, "B13": {"name": "39249924_39250044_1625_CDS_ENSG00000115904_ENST00000402219|human|control|control (ssRNA)", "RNA": "GGGAGUUCUACAGUCCGACGAUCACUCCGGUACUGUAAAGAUAUCAAUGCUGCCAUCCAAUUGUUUUUCUCUUCAGCUGACUUGGCAGAAAAUAUAACACUAUUUUCAUCUUUUAAAAUUAUUUCAAAAGCAUGCUUGUAUUCCAACAGAGGAUUGAGCAUCA"}, "B14": {"name": "77377103_77377223_5427_3pUTR_ENSG00000048649_ENST00000308488|human|control|control (ssRNA)", "RNA": "GGGAGUUCUACAGUCCGACGAUCUACAGUCCACCCAGGCCUUAAGAAAGACCACAUUCAUUUCACUAAUAACUCUCCAUCAGACACAAUAUAUUUGAGGCCACCUUAUUACCACUGCAUAAAGCUUAUUUAAAAAAAUUUGUUCAACAGAGGAUUGAGCAUCA"}, "B15": {"name": "chr1:109605425:109605426:-_ENSG00000197780_ENST00000461096|hu_mus|FALSE|FALSE (ssRNA)", "RNA": "GGGAGUUCUACAGUCCGACGAUCUUUAAUCAACUCUCCGUUCUCACAAUUAAAGUACUUACAUUUCCGUCACUAGAGCACAGCCAGAAACACCUGGGCUGGCAUCGGCUCUUUAAGCCCUGCCGUUCCCACUACUGAGGCAUUCAACAGAGGAUUGAGCAUCA"}, "B16": {"name": "chr14:76904430:76904431:+_ENSMUSG00000022010_ENSMUST00000022587|mus_mus|mus_mus_mus_hu_True|58_108 (ssRNA)", "RNA": "GGGAGUUCUACAGUCCGACGAUCUGCUGGAAAAAAAACCCUCGUGGAAAAAAAGAGGGAACACCAGCAGCCUUGUACAAACUAGAUAAAAUCUUCUGGCUUUCCGCAGCCCAGGGAGAAACAGAAAACGGCAGCCCUAAUUUACAACAGAGGAUUGAGCAUCA"}, "B17": {"name": "chr9:108650075:108650076:+_ENSMUSG00000032601_ENSMUST00000035220|mus_mus|FALSE|FALSE (ssRNA)", "RNA": "GGGAGUUCUACAGUCCGACGAUCAGCAAUUUGUUUAUGUAAACAGCACAGAGGUUAAACAAAACAAAACAAAACAAAAACCUACUAAAUACAAACAACAAAAACCCUAACCCAGAUAACCUUUCCUGGCUACUACUGGAAAGACAACAGAGGAUUGAGCAUCA"}, "B18": {"name": "chr1:71529667:71529668:-_ENSG00000132485_ENST00000254821|hu_hu|FALSE|FALSE (ssRNA)", "RNA": "GGGAGUUCUACAGUCCGACGAUCUUGUCACUGGAAAUACUGUUAAGAGAAACCUUUUUAUUUUUUAAACCAGAAAACAAACUAAAGCUCAUGUGACCAGAUUUUAAUUUUGAGAAAUAAACUCCAAAAGCAUUUUAAGCCAUACAACAGAGGAUUGAGCAUCA"}, "B19": {"name": "55618536_55618656_2401_CDS_ENSG00000126787_ENST00000247191|human|control|control (ssRNA)", "RNA": "GGGAGUUCUACAGUCCGACGAUCAACAUCUGAAAUUCCUUCUUUUUUGUUAGUAUUAAUAUCAUCUGCUACUCCACCAGCAAGAAGAGGCAAACUCAUUCUCUCACUGGAUAAACAAUCCACCUUCAAGUCUGUCUUAUUUACCAACAGAGGAUUGAGCAUCA"}, "B20": {"name": "chr2:32530853:32530854:+_ENSG00000119820_ENST00000437765|hu_mus|FALSE|FALSE (ssRNA)", "RNA": "GGGAGUUCUACAGUCCGACGAUCUUCAGAAUUCUGACCAAAAAAAAGAAAAAAAAAUCCCAGAUAACUGCAAUUACUUAAAUACAAAAAAUAUUGUUUUAAAAAGACUUUAAGCCUGCCUCUCUAUCUGGAAUGUAUAAAAUUCAACAGAGGAUUGAGCAUCA"}, "B21": {"name": "24817595_24818005_4380_CDS_ENSG00000090905_ENST00000315183|human|control|control (ssRNA)", "RNA": "GGGAGUUCUACAGUCCGACGAUCCUGAUGGAGUGGCUGCUGCUGAGAUGGUGGAGUCUGCUGCUUCACCAACAGGUUUGGAUCAAGUUGACGAGAUUGUUGCAUCAUUUGCUGCUGCACACUAAGAGGUCGACCCUGCUGGUCCAACAGAGGAUUGAGCAUCA"}, "B22": {"name": "chr10:33190432:33190433:-_ENSG00000150093_ENST00000302278|hu_mus|hu_hu_hu_mus_True|1_48 (ssRNA)", "RNA": "GGGAGUUCUACAGUCCGACGAUCUACAUUUUCCAAACCUGCAUGUGAAUAAAACCCUGGCCACAGAGCCCCAAAACUACCCUACUGUGACUAUGGAGCUGCUGCUGUGAGCUUGGUGUUGCAAAAUCCGCCUGAGUCAGUACUCAACAGAGGAUUGAGCAUCA"}}, "note": "The full ranking holds about 24,000 sequences; the median of “enrichment r” is about 0.99, and the highest 2% start at about 3.7. For the sample, the highest values were picked, then their nearest neighbours and some sequences at random.", "data": [{"molecular_target": "T1, UNK ZnF1-3 (human, UniProt Q9C0B0 31-174)", "T1 sequence": "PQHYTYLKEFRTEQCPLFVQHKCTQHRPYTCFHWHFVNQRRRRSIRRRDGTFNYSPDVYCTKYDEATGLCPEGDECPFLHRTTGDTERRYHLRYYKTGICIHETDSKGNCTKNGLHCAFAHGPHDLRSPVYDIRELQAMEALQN", "experiment": "nsRBNS (natural sequence RNA bind-n-seq); RBNS binding buffer (assumed for nsRBNS): 25 mM Tris pH 7.5, 150 mM KCl, 3 mM MgCl2, 0.01% Triton X-100, 500 ug/ml BSA, 20 U/ml SUPERase-In, 4 C; UNK is unkempt and MSI1 is Musashi-1; names of the RNAs are library labels; protein concentration not given here; high values mean tight binding", "units": {"binding signal": "enrichment R"}, "values": [{"binder": "B1", "binding signal": 0.279}, {"binder": "B2", "binding signal": 1.07}, {"binder": "B3", "binding signal": 0.887}, {"binder": "B4", "binding signal": 4.19}, {"binder": "B5", "binding signal": 4.71}, {"binder": "B6", "binding signal": 0.684}, {"binder": "B7", "binding signal": 0.621}, {"binder": "B8", "binding signal": 0.96}, {"binder": "B9", "binding signal": 1.01}, {"binder": "B10", "binding signal": 1.04}, {"binder": "B11", "binding signal": 4.17}, {"binder": "B12", "binding signal": 2.75}, {"binder": "B13", "binding signal": 1.14}, {"binder": "B14", "binding signal": 3.78}, {"binder": "B15", "binding signal": 0.922}, {"binder": "B16", "binding signal": 2}, {"binder": "B17", "binding signal": 4.03}, {"binder": "B18", "binding signal": 1.66}, {"binder": "B19", "binding signal": 1.29}, {"binder": "B20", "binding signal": 4.78}, {"binder": "B21", "binding signal": 0.736}, {"binder": "B22", "binding signal": 1.02}]}]}
